Source: PubChem BioAssay (National Center for Advancing Translational Sciences (NCATS))
AmpC nodet inh – inhibitors of E. coli AmpC beta-lactamase without detergent; P00811; AmpC nitrocefin hydrolysis, absorbance 480 nm, no detergent; Potency, µM (series often up to 28.7 µM), without a hit: at the highest dose activity change, negative = inhibition; 71,000 tested, 1.8% active; AID 585; note: % of control where 0% means no effect
Target sequence (P00811 whole entry, looked up): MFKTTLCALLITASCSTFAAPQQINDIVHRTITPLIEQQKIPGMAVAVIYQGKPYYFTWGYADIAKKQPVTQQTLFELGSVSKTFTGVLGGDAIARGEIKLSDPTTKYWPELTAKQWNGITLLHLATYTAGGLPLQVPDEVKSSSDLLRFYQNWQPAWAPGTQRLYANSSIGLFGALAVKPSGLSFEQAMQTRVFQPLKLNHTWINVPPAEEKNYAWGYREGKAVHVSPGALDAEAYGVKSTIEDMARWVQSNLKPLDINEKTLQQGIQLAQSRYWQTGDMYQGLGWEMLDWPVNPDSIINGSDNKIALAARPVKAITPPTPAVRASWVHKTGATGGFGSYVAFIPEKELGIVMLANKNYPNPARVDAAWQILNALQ
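AmpC in 20 mM phosphate buffer pH 7.0 was preincubated 15 min at room temperature with compounds. Nitrocefin (800 uM stock) was then added and hydrolysis followed at 480 nm every 20 s for 4 min.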
Anthrax LT inh – anthrax lethal toxin internalization inhibition; Cells, anthrax lethal toxin internalization, FRET ratio (460/530); Potency, µM (highest dose often 40 µM), without a hit: top-dose activity change, negative = inhibition, hits mostly inhibitors; 70,000 tested, 0.67% active; AID 912; note: % is set by controls: 0 for no effect and ±100 for the full control effect; nearly all actives have a fitted effect of over 50% in size
SmPrx2 inh – inhibitors of Schistosoma mansoni peroxiredoxin 2; S. mansoni Prx2 activity coupled to TGR/GSH (TGR is thioredoxin glutathione reductase), NADPH fluorescence loss, qHTS; Potency, µM; 65,000 tested, 0.07% active; AID 448
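Prx2 activity was followed as the loss of NADPH fluorescence (ex 365/em 450 nm), read every 30 sec for 8 min after H2O2 start. The enzyme mix (50 nM Prx2, 25 nM TGR, GSH, NADPH; pH 7.4 phosphate buffer) was incubated with compound for 15 min at room temperature first.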
AmpC inh det – blocks E. coli AmpC beta-lactamase in presence of detergent. 71,000 tested, 0.09% active. purified AmpC, nitrocefin hydrolysis with detergent. AID 584. Potency, µM (highest dose often 28.7 µM), inactives show at the highest dose activity change, negative = inhibition; active = well fitted curve in the direction sought with a large enough effect; inconclusive = small, poorly fitted or top-dose-only effect; note: % is set by controls: 0 for no effect and ±100 for the full control effect
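E. coli AmpC (5.3 nM) in 20 mM phosphate pH 7.0 with 0.01% Triton X-100, preincubated 15 min RT with compound; nitrocefin (2 uL of 800 uM stock) hydrolysis followed by 480 nm absorbance every 20 s over 4 min.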
An asterisk follows results filed as active; ? = inconclusive; / = no result shown; ! = a repeat was not active; [ ] = remark or other dose. Shown are actives, neighbours in structure and some others; about 2.4% of the full set was active somewhere. Unless noted, calls come from the whole dose curve. Potency is the fitted concentration of half-maximal effect.

SMILES	AmpC nodet inh	Anthrax LT inh	SmPrx2 inh	AmpC inh det
CCn1cc(C(=O)O)c(=O)c2ccc(Cc3ccccc3)nc21	-4%	?	>57	-3%
Cn1c(C(=O)N2CCN(c3ccccn3)CC2)cc2c(=O)n(C)c3ccccc3c21	4µM*[single pt active]	14%	>57	14%
CCN(N=O)C(N)=O	10%	?	/	12%
CCOC(=O)N1CCC(NC(=O)c2ccc3snnc3c2)CC1	4µM*[single pt active]	1%	>57	14%
O=C1c2ccccc2NC(c2ccco2)N1O (centres undefined)	-9%	-3%	/	0%
Nc1ccn([C@H]2CC[C@H](CO)O2)c(=O)n1	4%	-4%	>57	-2%
O=C1c2ccccc2C(O)N1c1ccc(Cl)cc1 (centres undefined)	-8%	-14%	>57	7%
O=C(c1ccc(CS(=O)(=O)c2ccc(Br)cc2)o1)N1CCCCCC1	3.2µM*[single pt active]	?	>57	7%
Cn1nc(-c2ccc(Cl)cc2)c2cc(C(=O)NCCN3CCOCC3)sc21	146%	?	>57	14%
CN(CC(=O)Nc1ccc(C#N)cc1)Cc1ccc(Cl)cc1	4%	-13%	>57	-2%
CC(=O)c1ccc(OCC(O)CN2CCN(Cc3ccccc3)CC2)cc1 (centres undefined)	4µM*[single pt active]	-8%	>57	14%
CCOC(=O)c1c(C)[nH]c2ccc3c(c12)CN1CCc2cc(OC)ccc2[C@@H]1O3	22%	2.5µM*	>57	-3%
O=c1cc(-c2ccc(O)cc2)oc2cc(O)cc(O)c12	4µM*!	-17%	>57	6%
O=C(O)CCCCn1ccc(=O)[nH]c1=O	-1%[5.75 µM]	-7%[8 µM]	>57	-1%[5.75 µM]
Cc1ccc(-c2nnc3n2N=C(c2ccccc2)CS3)cc1	8%	-18%	>57	13%
Cc1cccc(-c2nc3ccccc3c3nncn23)c1	16%	-12%	/	3%
C=CCSc1nnc(NC(=O)CSc2nc3ccccc3o2)s1	10µM*[single pt active]	26%	>57	-3%
COC(=O)C/C=C\[C@@H](C)[C@@H](/C=N\OCC[C@@H]1C=C[C@H](OC(C)=O)[C@H](COC(C)=O)O1)OC	/	-4%[1.6 µM]	/	/
Oc1ccc(Br)cc1/C=N/n1cnc2ccccc21	16µM*[single pt active]	-31%	>57	0%
O=C(c1cccc(F)c1)N1CCC[C@@]2(CCN(C(c3ccccc3)c3ccccc3)C2)C1	-5%	11%	>57	15%
O=C(CC1Oc2ccccc2NC1=O)NCc1ccccc1 (centres undefined)	-3%	-10%	>57	5%
CCCCN(C)C(=O)C(Cc1ccccc1)NS(=O)(=O)c1ccc2c(c1)CCC(=O)N2 (centres undefined)	4µM*[single pt active]	9%	>57	11%
CC(C)(C)OC(=O)NCCc1nnc(S(=O)(=O)Cc2ccc(Cl)cc2Cl)o1	0.04µM*	?	>57	0.016µM*
COc1cccc2c1[C@@H]1CN(CCCCn3c(=O)[nH]c4c(sc5ncc(-c6ccccc6)nc54)c3=O)C[C@H]1CO2	103%	25µM*	>57	-1%
CC(C)CC(NS(=O)(=O)c1ccc2c(c1)oc(=O)n2C)C(=O)NCc1cccnc1 (centres undefined)	4µM*[single pt active]	-7%	>57	14%
SMILES	AmpC nodet inh	Anthrax LT inh	SmPrx2 inh	AmpC inh det
CC1CCC2C(=O)OC(CO)CN2C1c1ccc(Br)cc1 (centres undefined)	/	-8%[8 µM]	/	/
Nc1nc2n(n1)C(c1c(F)cccc1Cl)CC(c1ccc(F)cc1)N2 (centres undefined)	4µM*[single pt active]	-2%	>57	15%
Cc1ccccc1CS(=O)(=O)c1nnc([C@H](CC(C)C)NC(=O)OC(C)(C)C)o1	10µM*	?	>57	7.9µM*
Cn1c(Cn2c(=O)sc3ccccc32)nnc1SCC(=O)Nc1ccc(F)cc1	4µM*[single pt active]	-6%	>57	10%
O=C1C(=O)c2ccccc2C(O)=C1Cc1ccccc1	13%[5.75 µM]	-1%[8 µM]	>57	-2%[5.75 µM]
CCOC(=O)C1CCN(CC(O)COc2ccc(C(C)=O)cc2)CC1 (centres undefined)	3.2µM*[single pt active]	-11%	>57	12%
CCn1cc(C(=O)NC2CCCCC2)c(=O)c2cc(S(=O)(=O)N(C)C)ccc21	4µM*[single pt active]	-9%	>57	11%
Nc1ccc(N)c(Cl)c1	-17%	13%	/	10%
Cc1noc(C)c1S(=O)(=O)N1CCCC(C(=O)N2CCN(C3CCCCC3)CC2)C1 (centres undefined)	4µM*[single pt active]	2%	>57	12%
Nc1ccc(Cl)cc1[N+](=O)[O-]	-5%	-11%	/	11%
Cn1c(NCc2ccccc2Cl)nc2ccccc21	4µM*[single pt active]	-24%	>57	10%
